From PubChem BioAssay
HSD17B inhib: inhibitors of human HSD17B10 dehydrogenase; Q99714; recombinant HSD17B10, NADH fluorescence kinetic; Potency, µM (doses to about 57.1 µM), for inactives: top-dose activity change, negative = inhibition, hits mostly inhibitors; 7.6% of 75,000 active; AID 893;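 further: the protocol describes HADH2 (HSD17B10) and not the HSD17B4 of the title; potency means the concentration at half of the fitted maximal effect; on the % scale 0 is the no-effect control and ±100 the full control effect; nearly all actives have a fitted effect of over 70% in size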
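20 nM HADH2, pH 9.0 Tris/Tween; cpd preinc 15 min RT; start w/ 1 mM NAD+ + 90 uM b-hydroxybutyryl-CoA; kinetic fluor ex360/em450 q30s x 4 min; delta last-first.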
CRE Fsk mod: modulators of forskolin-stimulated CRE signaling in CHO cells | CHO CRE-bla reporter (cAMP response element driving beta-lactamase), forskolin EC10, beta-lactamase ratio | Potency, µM (series often up to 38.2 µM), inactives show at the top dose activity change, negative = inhibition, hits mostly activators | 2.5% of 71,000 active; active means well fitted activation curve with a large enough effect in the signal ratio, with a control signal flat, not every such curve was filed as active; inconclusive means small, poorly fitted or top-dose-only effect, or effect the other way, or a change in a side signal; the % refers to the signal ratio; further: potency means the concentration at half of the fitted maximal effect; % of control where 0% means no effect
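CHO CRE-bla cells, overnight plating in Opti-MEM with 0.5% dialyzed FBS; cpd titration + EC10 NKH 477, 3 h 37 °C; CCF4 2 h RT; ex 405/em 460 vs 530 ratio → %Activity, AC50.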
AID923: qHTS Assay for Allosteric/Competitive Inhibitors of Caspase-1: Spectroscopic Profiling in AFC Spectral Region. compound fluorescence, AFC spectral region (405/520 nm). Potency, µM (titrated, usually from 57.5 µM), for inactives: top-dose fluorescence increase, usual class: activators. 1.1% of 75,000 active. AID 923, 2007; further: potency means the concentration at half of the fitted maximal effect; 0% is about no effect
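Compound autofluorescence profiled at 405 nm ex/520 nm em during kinetic caspase 1 run (50 nM enzyme, 5 uM Ac-WEHD-AFC, HEPES pH 7.5, 10 mM DTT). Titration up to 57 uM; baseline from regression intercept, normalized to AFC standard curve.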
4-MU autofl: compound fluoresces in the 4-MU spectral region | 11% of 59,000 active | max dye-equivalent concentration, M | compound autofluorescence, 340/450 nm, 4-MU equivalents; active compounds read high | AID 589; in the data active means max dye-equivalent concentration above about 10 nM; inconclusive means mostly about 1.1 nM to 9.6 nM
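Compounds in 100 mM Tris, pH 8.0, incubated 15 min at room temperature, then fluorescence read at 340 nm excitation/450 nm emission. Signal converted to 4-MU dye-equivalent concentration using an on-plate six-point 4-MU standard curve.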
HADH2 inh: inhibitors of human HADH2 dehydrogenase; AID 886; 3.4% of 73,000 active; Potency, µM (doses to about 57.1 µM), without a hit: at the highest dose activity change, negative = inhibition, actives largely listed as inhibitors; recombinant HADH2, NADH fluorescence, beta-hydroxybutyryl-CoA; further: potency means the concentration at half of the fitted maximal effect; on the % scale 0 is the no-effect control and ±100 the full control effect; nearly all actives have a fitted effect of over 60% in size
Target sequence (Q99714 whole entry, looked up, one chain of several): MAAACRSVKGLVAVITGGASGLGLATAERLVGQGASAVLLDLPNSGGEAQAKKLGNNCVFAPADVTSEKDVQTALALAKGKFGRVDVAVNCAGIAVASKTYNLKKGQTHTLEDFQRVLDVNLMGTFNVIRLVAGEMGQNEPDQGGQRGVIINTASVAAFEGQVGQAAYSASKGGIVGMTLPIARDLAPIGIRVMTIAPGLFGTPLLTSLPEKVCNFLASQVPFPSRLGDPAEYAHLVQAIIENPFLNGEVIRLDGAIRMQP
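20 nM HADH2 + cpd, 15 min RT; add 1 mM NAD+/90 uM beta-hydroxybutyryl-CoA; kinetic fluorescence 360/450 nm, 4 min. Tris-HCl pH 9.0, 0.01% Tween-20.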
A350 fluor: compounds fluorescent in Alexa 350 spectral region; Compound autofluorescence, 340/450 nm, Alexa 350 dye-equivalents; active compounds read high; max dye-equivalent concentration, M; 11% of 59,000 active; AID 590; in the data active means max dye-equivalent concentration above about 10 nM; inconclusive means mostly about 1.1 nM to 9.6 nM
Active calls of the source: *; [ ] = remark or other dose. An excerpt weighted towards active compounds, which were near 14% of everything screened. Unless noted, the call rests on the fitted dose curve; in most records, active means well fitted curve in the direction sought with a large enough effect; inconclusive means small, poorly fitted or top-dose-only effect, or another doubt; inactive means no such curve, though single readings can be large; an effect the other way counts as inactive or inconclusive.

For N=C1C(c2nc3ccccc3c(=O)[nH]2)=C(O)CN1CCc1ccccc1 the results were HSD17B inhib 31.6µM*, CRE Fsk mod inconclusive, AID923 -0.7% and HADH2 inh -25.6%.
Screening CC1=C(C(=O)Nc2ccc(C)cc2)C(c2ccc(C)o2)C2=C(CC(C)(C)CC2=O)N1 (stereo not drawn) returned HSD17B inhib -22.7%, CRE Fsk mod -10.8%, AID923 -0.3%, 4-MU autofl 2.94e-08M*, HADH2 inh -0.4% and A350 fluor 3.29e-08M*.
CCOC(=O)c1c(C2COc3ccccc3O2)csc1NC(=O)c1ccco1 (stereo not drawn) was read as HSD17B inhib 5.01µM*, CRE Fsk mod 2µM*, AID923 4.1%, 4-MU autofl 3.56e-08M*, HADH2 inh 3.16µM* and A350 fluor 3.39e-08M*.
Screening Cc1cc(F)ccc1S(=O)(=O)Nc1ccccc1C(=O)Nc1ncn[nH]1 returned HSD17B inhib 25.1µM*, CRE Fsk mod 1.4%, AID923 0.2%, 4-MU autofl 1.26e-07M*, HADH2 inh 13.8% and A350 fluor 1.18e-07M*.
For C/C(=N\O)C(=O)NCCN1CCCCC1 the results were HSD17B inhib 9.3%, CRE Fsk mod 2.8%, AID923 -0.4%, 4-MU autofl 1.24e-08M*, HADH2 inh -7.6% and A350 fluor 1.18e-08M*.
Screening Cc1cc(NC(=O)c2cc(-c3cccnc3)nc3c(C)c(C)ccc23)no1 returned HSD17B inhib 31.6µM*, CRE Fsk mod -16.9%, AID923 -0.3%, 4-MU autofl 3.72e-08M*, HADH2 inh 9.5% and A350 fluor 3.01e-08M*.
Screening O=C(CSc1ncnc2ccccc12)Nc1ccc(N2CCOCC2)cc1 returned HSD17B inhib 5.6%, CRE Fsk mod 5.2%, AID923 -1.1%, 4-MU autofl inactive, HADH2 inh 14.2% and A350 fluor inactive.
Screening COC(=O)c1[nH]c2cc(C)ccc2c1NC(=O)CN1CCc2cc(OC)c(OC)cc2C1 returned HSD17B inhib inconclusive, CRE Fsk mod 2µM*, AID923 -0.8%, 4-MU autofl inactive, HADH2 inh 4.1% and A350 fluor inactive.
COc1ccc(NC(=O)COc2ccccc2)c(OC)c1 was read as HSD17B inhib 4.3%, CRE Fsk mod -10.9%, AID923 0.7%, 4-MU autofl inactive, HADH2 inh 3.2% and A350 fluor inactive.
For CCOC(=O)c1[nH]c2ccc(F)cc2c1NC(=O)CN1CCc2cc(OC)c(OC)cc2C1 the results were HSD17B inhib inconclusive, CRE Fsk mod inconclusive, AID923 0.0%, 4-MU autofl 1.12e-08M*, HADH2 inh -17.6% and A350 fluor inconclusive.
`O=C(N/N=C1/C[C@@H](O)[C@@H](O)[C@@H]2[C@@H]3C(=O)N(C[C@@H]4CCCO4)C(=O)[C@H]3CC[C@@H]12)OCc1ccccc1` gave HSD17B inhib -0.6%[11.4 µM], AID923 1.2%[11.5 µM] and HADH2 inh -1.1%[11.4 µM].
For CCN(C(=O)c1cn(C)c(=O)c2cc(OC)c(OC)cc12)c1cc(C)ccc1C the results were HSD17B inhib -29.7%, CRE Fsk mod inconclusive, AID923 -1.5%, 4-MU autofl inactive, HADH2 inh -2.8% and A350 fluor inactive.
CCCC(=O)c1ccc(N2CCN(C(=O)OCC)CC2)c(F)c1 was read as HSD17B inhib -2.2%, CRE Fsk mod 0.3%, AID923 0.9%, 4-MU autofl 1.02e-08M*, HADH2 inh -2.0% and A350 fluor 1.03e-08M*.
For COc1ccc2[nH]c(C)c(C(=O)CN3CCc4cc(OC)c(OC)cc4C3)c2c1 the results were 4-MU autofl 8.13e-08M* and A350 fluor 9.84e-08M*.
CN1/C(=C\C(=O)COC(=O)Cn2nnc(-c3ccccc3)n2)C(C)(C)c2ccccc21 was read as HSD17B inhib 14.4%, CRE Fsk mod inconclusive, AID923 0.0%, 4-MU autofl 2.97e-08M*, HADH2 inh -6.3% and A350 fluor 3.46e-08M*.
